Experimental data published in publication PMC7862700, “An all-to-all approach to the identification of sequence-specific readers for epigenetic DNA modifications on cytosine”.

How the values were obtained:
Assay in all cases: DAPPL (digital affinity profiling via proximity ligation, sequencing); 10 mM Tris-HCl pH 7.5, 50 mM NaCl, 1 mM DTT, 4% glycerol, room temperature, 30 min; GST-TFs on glutathione beads, 16-mer random dsDNA library, 0.1% formaldehyde crosslink after washing; high values mean tight binding
Details in all cases: protein: recombinant; tags: N-terminal GST; dsDNA, one strand shown
[1] = biological target: T1, FLI1 (Homo sapiens, UniProt Q01543 1-452)
T1 sequence: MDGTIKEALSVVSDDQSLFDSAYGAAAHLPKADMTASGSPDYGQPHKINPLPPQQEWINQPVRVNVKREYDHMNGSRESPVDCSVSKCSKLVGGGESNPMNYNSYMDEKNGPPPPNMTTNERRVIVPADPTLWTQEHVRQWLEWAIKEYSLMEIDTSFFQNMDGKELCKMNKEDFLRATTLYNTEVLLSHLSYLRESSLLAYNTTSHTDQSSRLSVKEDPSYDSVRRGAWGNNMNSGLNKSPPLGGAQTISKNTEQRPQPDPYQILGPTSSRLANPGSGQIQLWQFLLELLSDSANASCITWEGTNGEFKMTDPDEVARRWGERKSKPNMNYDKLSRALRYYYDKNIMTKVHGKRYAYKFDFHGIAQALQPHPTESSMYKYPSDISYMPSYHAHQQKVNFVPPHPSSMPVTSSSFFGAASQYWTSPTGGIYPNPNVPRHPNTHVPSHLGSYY
Summary of the method: (§1)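 The binding signal reported is, for every hexamer, its read frequency for a factor over its read frequency for the tag-only sample. Reads came from pools of yeast-expressed, GST-fused human transcription factors on glutathione beads, barcoded with DNA and mixed with that sample, which were incubated with 200 nmole of a random double-stranded 16-mer DNA library in Tris/NaCl/DTT/glycerol buffer at room temperature for 30 min. After washing, the pools were crosslinked with 0.1% formaldehyde, proximity-ligated with BsaI/T4 ligase for 1 h at 37 °C, PCR-amplified and sequenced on an Illumina NextSeq500.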

[2] = biological target: T2, ELK1 (Homo sapiens, UniProt P19419 1-428)
T2 sequence: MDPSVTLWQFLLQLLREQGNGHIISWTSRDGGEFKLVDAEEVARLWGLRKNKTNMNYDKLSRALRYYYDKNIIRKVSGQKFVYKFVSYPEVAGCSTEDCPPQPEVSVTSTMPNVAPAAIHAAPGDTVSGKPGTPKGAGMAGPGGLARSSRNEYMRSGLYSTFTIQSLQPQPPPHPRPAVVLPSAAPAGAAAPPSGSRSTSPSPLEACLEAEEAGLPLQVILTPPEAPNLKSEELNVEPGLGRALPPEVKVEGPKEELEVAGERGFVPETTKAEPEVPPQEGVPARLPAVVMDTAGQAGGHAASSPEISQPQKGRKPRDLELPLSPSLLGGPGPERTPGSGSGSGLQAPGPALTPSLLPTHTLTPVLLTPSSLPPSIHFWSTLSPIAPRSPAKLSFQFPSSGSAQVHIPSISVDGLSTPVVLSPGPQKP
Summary of the method: as §1

[3] = biological target: T3, GABPA (Homo sapiens, UniProt Q06546 1-454)
T3 sequence: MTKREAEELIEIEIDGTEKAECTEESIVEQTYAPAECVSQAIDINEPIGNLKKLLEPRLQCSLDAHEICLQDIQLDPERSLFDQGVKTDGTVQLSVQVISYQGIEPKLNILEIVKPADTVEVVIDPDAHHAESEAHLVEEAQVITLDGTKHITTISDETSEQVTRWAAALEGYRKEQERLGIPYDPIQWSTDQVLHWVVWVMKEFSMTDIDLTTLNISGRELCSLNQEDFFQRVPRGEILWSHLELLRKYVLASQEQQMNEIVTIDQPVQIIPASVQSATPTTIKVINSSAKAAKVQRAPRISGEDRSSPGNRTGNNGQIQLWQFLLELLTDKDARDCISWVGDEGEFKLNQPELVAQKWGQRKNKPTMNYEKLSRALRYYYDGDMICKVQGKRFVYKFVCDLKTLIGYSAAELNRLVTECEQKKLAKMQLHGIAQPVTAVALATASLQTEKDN
Summary of the method: as §1

[4] = biological target: T4, ERG (Homo sapiens, UniProt P11308 1-479)
T4 sequence: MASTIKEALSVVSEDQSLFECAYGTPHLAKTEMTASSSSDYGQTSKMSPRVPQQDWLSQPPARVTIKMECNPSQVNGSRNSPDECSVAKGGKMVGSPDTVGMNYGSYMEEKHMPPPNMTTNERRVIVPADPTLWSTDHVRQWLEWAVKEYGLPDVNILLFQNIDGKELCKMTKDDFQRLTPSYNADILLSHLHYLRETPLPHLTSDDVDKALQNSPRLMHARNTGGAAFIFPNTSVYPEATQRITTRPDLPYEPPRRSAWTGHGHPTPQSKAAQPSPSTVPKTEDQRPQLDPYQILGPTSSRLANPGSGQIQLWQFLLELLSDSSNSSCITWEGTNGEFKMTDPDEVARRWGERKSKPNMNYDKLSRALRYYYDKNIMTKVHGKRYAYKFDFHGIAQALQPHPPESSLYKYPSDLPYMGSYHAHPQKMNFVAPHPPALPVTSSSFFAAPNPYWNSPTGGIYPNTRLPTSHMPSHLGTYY
Summary of the method: as §1

[5] = biological target: ELF1 (Homo sapiens, UniProt P32519 1-619)
Sequence of ELF1 (P32519 whole entry): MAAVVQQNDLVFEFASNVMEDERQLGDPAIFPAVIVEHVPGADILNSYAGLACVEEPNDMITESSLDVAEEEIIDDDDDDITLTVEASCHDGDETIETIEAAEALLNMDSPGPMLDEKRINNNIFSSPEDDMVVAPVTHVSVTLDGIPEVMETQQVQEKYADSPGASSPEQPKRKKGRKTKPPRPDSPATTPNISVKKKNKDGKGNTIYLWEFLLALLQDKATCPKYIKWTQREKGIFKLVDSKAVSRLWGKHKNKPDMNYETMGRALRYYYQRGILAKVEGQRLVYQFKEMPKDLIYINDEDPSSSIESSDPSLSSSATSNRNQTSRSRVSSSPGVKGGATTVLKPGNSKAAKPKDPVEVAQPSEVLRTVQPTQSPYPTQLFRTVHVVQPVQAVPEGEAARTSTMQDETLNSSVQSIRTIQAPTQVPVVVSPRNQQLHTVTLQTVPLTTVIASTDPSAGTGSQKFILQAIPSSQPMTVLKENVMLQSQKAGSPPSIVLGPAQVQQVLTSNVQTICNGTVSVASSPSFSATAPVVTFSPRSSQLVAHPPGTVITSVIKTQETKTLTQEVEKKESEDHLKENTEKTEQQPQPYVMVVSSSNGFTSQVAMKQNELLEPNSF
Summary of the method: as §1

[6] = biological target: T5, EHF (Homo sapiens, UniProt Q9NZC4 1-300)
T5 sequence: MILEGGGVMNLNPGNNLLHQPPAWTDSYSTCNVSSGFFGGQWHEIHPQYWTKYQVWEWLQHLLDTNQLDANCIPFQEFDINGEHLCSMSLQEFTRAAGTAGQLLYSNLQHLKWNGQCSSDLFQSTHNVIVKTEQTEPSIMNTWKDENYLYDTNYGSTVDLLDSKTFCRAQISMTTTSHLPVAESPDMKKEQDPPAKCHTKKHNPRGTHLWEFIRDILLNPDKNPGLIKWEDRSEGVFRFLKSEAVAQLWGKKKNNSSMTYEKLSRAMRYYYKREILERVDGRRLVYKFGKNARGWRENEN
Summary of the method: as §1

[7] = biological target: SPI1 (Homo sapiens, UniProt P17947 1-270)
Summary of the method: as §1

[8] = biological target: SPIB (Homo sapiens, UniProt Q01892 1-262)
Sequence of SPIB (Q01892 whole entry): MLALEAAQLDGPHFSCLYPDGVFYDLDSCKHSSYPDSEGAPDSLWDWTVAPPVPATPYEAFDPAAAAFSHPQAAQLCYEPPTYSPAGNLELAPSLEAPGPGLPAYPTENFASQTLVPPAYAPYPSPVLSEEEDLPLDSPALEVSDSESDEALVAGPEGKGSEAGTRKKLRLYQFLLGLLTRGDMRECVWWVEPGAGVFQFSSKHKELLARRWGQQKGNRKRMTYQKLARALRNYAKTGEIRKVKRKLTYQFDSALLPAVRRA
Summary of the method: as §1

[9] = biological target: T6, ELK3 (Homo sapiens, UniProt P41970 1-407)
T6 sequence: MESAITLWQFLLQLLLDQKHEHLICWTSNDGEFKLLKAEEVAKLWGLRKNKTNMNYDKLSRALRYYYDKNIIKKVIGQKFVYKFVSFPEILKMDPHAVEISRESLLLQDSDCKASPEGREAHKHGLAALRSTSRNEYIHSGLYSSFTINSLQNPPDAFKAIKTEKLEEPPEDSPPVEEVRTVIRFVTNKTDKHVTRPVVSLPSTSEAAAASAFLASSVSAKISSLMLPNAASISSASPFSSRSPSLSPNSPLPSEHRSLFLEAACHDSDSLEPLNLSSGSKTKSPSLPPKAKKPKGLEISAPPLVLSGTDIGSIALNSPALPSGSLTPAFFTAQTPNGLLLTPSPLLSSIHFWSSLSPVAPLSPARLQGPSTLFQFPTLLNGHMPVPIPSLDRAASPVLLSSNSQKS
Summary of the method: as §1

TGACCG
binding signal [1]: 1.62 fold enrichment (6-mer frequency, TF over GST control) | binding signal [2]: 1.48 fold enrichment (6-mer frequency, TF over GST control) | binding signal [3]: 1.59 fold enrichment (6-mer frequency, TF over GST control) | binding signal [4]: 1.55 fold enrichment (6-mer frequency, TF over GST control) | binding signal [5]: 1.53 fold enrichment (6-mer frequency, TF over GST control) | binding signal [6]: 1.53 fold enrichment (6-mer frequency, TF over GST control) | binding signal [7]: 1.52 fold enrichment (6-mer frequency, TF over GST control) | binding signal [8]: 1.44 fold enrichment (6-mer frequency, TF over GST control) | binding signal [9]: 1.47 fold enrichment (6-mer frequency, TF over GST control)

TACATG
binding signal [1]: 1.24 fold enrichment (6-mer frequency, TF over GST control) | binding signal [2]: 1.09 fold enrichment (6-mer frequency, TF over GST control) | binding signal [3]: 1.14 fold enrichment (6-mer frequency, TF over GST control) | binding signal [4]: 1.2 fold enrichment (6-mer frequency, TF over GST control) | binding signal [5]: 1.27 fold enrichment (6-mer frequency, TF over GST control) | binding signal [6]: 1.18 fold enrichment (6-mer frequency, TF over GST control) | binding signal [7]: 1.26 fold enrichment (6-mer frequency, TF over GST control) | binding signal [8]: 1.16 fold enrichment (6-mer frequency, TF over GST control) | binding signal [9]: 1.3 fold enrichment (6-mer frequency, TF over GST control)

CAAAAA
binding signal [1]: 1.14 fold enrichment (6-mer frequency, TF over GST control) | binding signal [2]: 1.04 fold enrichment (6-mer frequency, TF over GST control) | binding signal [3]: 1.16 fold enrichment (6-mer frequency, TF over GST control) | binding signal [4]: 1.07 fold enrichment (6-mer frequency, TF over GST control) | binding signal [5]: 1.16 fold enrichment (6-mer frequency, TF over GST control) | binding signal [6]: 1.2 fold enrichment (6-mer frequency, TF over GST control) | binding signal [7]: 1.32 fold enrichment (6-mer frequency, TF over GST control) | binding signal [8]: 1.19 fold enrichment (6-mer frequency, TF over GST control) | binding signal [9]: 1.17 fold enrichment (6-mer frequency, TF over GST control)

ATGATA
binding signal [1]: 1.22 fold enrichment (6-mer frequency, TF over GST control) | binding signal [2]: 1.23 fold enrichment (6-mer frequency, TF over GST control) | binding signal [3]: 1.16 fold enrichment (6-mer frequency, TF over GST control) | binding signal [4]: 1.26 fold enrichment (6-mer frequency, TF over GST control) | binding signal [5]: 1.24 fold enrichment (6-mer frequency, TF over GST control) | binding signal [6]: 1.32 fold enrichment (6-mer frequency, TF over GST control) | binding signal [7]: 1.2 fold enrichment (6-mer frequency, TF over GST control) | binding signal [8]: 1.21 fold enrichment (6-mer frequency, TF over GST control) | binding signal [9]: 1.34 fold enrichment (6-mer frequency, TF over GST control)

TCTTTA
binding signal [1]: 1.22 fold enrichment (6-mer frequency, TF over GST control) | binding signal [2]: 1.25 fold enrichment (6-mer frequency, TF over GST control) | binding signal [3]: 1.33 fold enrichment (6-mer frequency, TF over GST control) | binding signal [4]: 1.29 fold enrichment (6-mer frequency, TF over GST control) | binding signal [5]: 1.31 fold enrichment (6-mer frequency, TF over GST control) | binding signal [6]: 1.25 fold enrichment (6-mer frequency, TF over GST control) | binding signal [7]: 1.32 fold enrichment (6-mer frequency, TF over GST control) | binding signal [8]: 1.21 fold enrichment (6-mer frequency, TF over GST control) | binding signal [9]: 1.27 fold enrichment (6-mer frequency, TF over GST control)

TCTAAT
binding signal [1]: 1.2 fold enrichment (6-mer frequency, TF over GST control) | binding signal [2]: 1.17 fold enrichment (6-mer frequency, TF over GST control) | binding signal [3]: 1.18 fold enrichment (6-mer frequency, TF over GST control) | binding signal [4]: 1.17 fold enrichment (6-mer frequency, TF over GST control) | binding signal [5]: 1.14 fold enrichment (6-mer frequency, TF over GST control) | binding signal [6]: 1.26 fold enrichment (6-mer frequency, TF over GST control) | binding signal [7]: 1.19 fold enrichment (6-mer frequency, TF over GST control) | binding signal [8]: 1.16 fold enrichment (6-mer frequency, TF over GST control) | binding signal [9]: 1.21 fold enrichment (6-mer frequency, TF over GST control)

CTACCT
binding signal [1]: 1.37 fold enrichment (6-mer frequency, TF over GST control) | binding signal [2]: 1.46 fold enrichment (6-mer frequency, TF over GST control) | binding signal [3]: 1.35 fold enrichment (6-mer frequency, TF over GST control) | binding signal [4]: 1.43 fold enrichment (6-mer frequency, TF over GST control) | binding signal [5]: 1.35 fold enrichment (6-mer frequency, TF over GST control) | binding signal [6]: 1.46 fold enrichment (6-mer frequency, TF over GST control) | binding signal [7]: 1.45 fold enrichment (6-mer frequency, TF over GST control) | binding signal [8]: 1.4 fold enrichment (6-mer frequency, TF over GST control) | binding signal [9]: 1.44 fold enrichment (6-mer frequency, TF over GST control)

CCTTAG
binding signal [1]: 1.3 fold enrichment (6-mer frequency, TF over GST control) | binding signal [2]: 1.3 fold enrichment (6-mer frequency, TF over GST control) | binding signal [3]: 1.18 fold enrichment (6-mer frequency, TF over GST control) | binding signal [4]: 1.24 fold enrichment (6-mer frequency, TF over GST control) | binding signal [5]: 1.27 fold enrichment (6-mer frequency, TF over GST control) | binding signal [6]: 1.3 fold enrichment (6-mer frequency, TF over GST control) | binding signal [7]: 1.21 fold enrichment (6-mer frequency, TF over GST control) | binding signal [8]: 1.34 fold enrichment (6-mer frequency, TF over GST control) | binding signal [9]: 1.23 fold enrichment (6-mer frequency, TF over GST control)
